We go through eight compounds from PubChem BioAssay (NCI).

Some test systems named below: NCI-H23 lung; NCI-H226 lung; NCI-H322M lung; HOP-62 NSCLC; NCI-H460 lung; HOP-92 NSCLC; NCI-H522 lung; A549/ATCC NSCLC; 786-0 renal; COLO 205 colon; DU-145 prostate; MALME-3M melanoma; MDA-MB-231 breast; RXF 393 renal; SF-268 CNS; SF-295 CNS; SF-539 CNS; UACC-257 melanoma; M14 melanoma.
Common to all, as to assay: NCI-60 one-dose screen, 48 h (100 = growth as untreated, 0 = no growth, -100 = all killed)
Holding throughout (details): 10 µM unless noted

Compounds without any hit were thinned out: in the full panel of roughly 83,000, 20% have a hit.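 For each line, cells grew in 96-well plates with the test compound present at a single concentration for 48 hours.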 Unmarked numbers belong to inactive results. Activity calls are given as the source filed them. How the source made its calls: active means growth percent below 10; inactive means the rest.

Turning to `NC(=S)N1N=C(c2ccccc2)CC1c1cn(-c2ccccc2)nc1-c1ccc(OCc2ccccc2)cc1` (configuration not stated), the growth with NCI-H23 lung was 104%; in the test on NCI-H226 lung, 98.4%; in the test on NCI-H322M lung it was 94.9%; in the test on HOP-62 NSCLC, 101%; in the test on NCI-H460 lung, 106%; with HOP-92 NSCLC, 80%. Also, the growth in the test with NCI-H522 lung was 83.5%; with A549/ATCC NSCLC, 91.7%; in the test with 786-0 renal it was 98.4%; with COLO 205 colon, 115%; in the test with DU-145 prostate, 104%; with MALME-3M melanoma, 101%. In addition, the growth in the test with MDA-MB-231 breast was 99.2%; with RXF 393 renal, 110%; in the test with SF-268 CNS, 101%; in the test on SF-295 CNS, 105%; in the test with SF-539 CNS it was 102%; with UACC-257 melanoma, 92.9%. In addition, in the test with M14 melanoma, the growth is 101%.
On to `Cc1nn(-c2ccccc2)c(Cl)c1/C=N\N=c1/sc2ccccc2n1C`, for which the growth in the test with NCI-H23 lung was 100%; with NCI-H226 lung it was 105%; in the test on NCI-H322M lung, 97.5%; in the test on HOP-62 NSCLC, 93.1%; in the test with NCI-H460 lung, 107%; with HOP-92 NSCLC it was 84.5%. In addition, the growth is 97.7% with NCI-H522 lung; 85.1% in the test with A549/ATCC NSCLC; 92.6% in the test with 786-0 renal; 109% in the test with COLO 205 colon; 108% in the test with DU-145 prostate; 112% in the test on MALME-3M melanoma. Besides, the growth in the test with MDA-MB-231 breast is 93.2%; in the test with RXF 393 renal, 109%; in the test with SF-268 CNS, 101%; in the test with SF-295 CNS, 109%; in the test with SF-539 CNS, 97.5%; in the test on UACC-257 melanoma it was 97.1%. Moreover, in the test on M14 melanoma, the growth is 99.8%.
`COc1cc2cc(Oc3cccc(NC(=O)Nc4cc(C(F)(F)F)cc(C(F)(F)F)c4)c3)c(C)nc2cc1OC`: the growth in the test on NCI-H23 lung was 2.28% (active); in the test on NCI-H226 lung, -10.2% (active); with NCI-H322M lung, 14.9%; in the test on HOP-62 NSCLC, -54.1% (active); with NCI-H460 lung, 7% (active); in the test with HOP-92 NSCLC it was -25.4% (active). In addition, the growth with NCI-H522 lung is -33.4% (active); with A549/ATCC NSCLC, 5.93% (active); with 786-0 renal, -16.6% (active); in the test on COLO 205 colon, -81.2% (active); with DU-145 prostate, 19.5%; in the test on MALME-3M melanoma, -3.13% (active). Also, the growth in the test with MDA-MB-231 breast is -36.1% (active); in the test with RXF 393 renal it was -24.5% (active); in the test on SF-268 CNS, 15.3%; in the test with SF-295 CNS it was -59.2% (active); in the test on SF-539 CNS, -40.9% (active); in the test on UACC-257 melanoma, -4.68% (active). Also, the growth in the test on M14 melanoma is 9.04% (active).
Turning to `Cc1ccc(-n2nc3c(c(C#N)c2=O)CC(c2ccccc2[N+](=O)[O-])C([N+](=O)[O-])=C3O)cc1` (configuration not stated), the growth was 93.2% in the test on NCI-H23 lung; 92.1% with NCI-H226 lung; 88% with NCI-H322M lung; 84.6% in the test on HOP-62 NSCLC; 95.4% with NCI-H460 lung; 88.5% in the test on HOP-92 NSCLC. For the same compound, the growth with NCI-H522 lung is 89.4%; in the test on A549/ATCC NSCLC it was 90.1%; with 786-0 renal it was 82.7%; in the test with COLO 205 colon it was 101%; in the test on DU-145 prostate, 79.8%; in the test on MALME-3M melanoma, 79.5%. The growth with MDA-MB-231 breast is 70.7%; with RXF 393 renal, 81.9%; in the test with SF-268 CNS it was 85.7%; in the test on SF-295 CNS, 105%; in the test with SF-539 CNS, 96.9%; in the test on UACC-257 melanoma, 93.8%. In the test with M14 melanoma, the growth was 92.1%.
On to `N#CC(C(=O)/C(=N/NC(=O)c1ccccc1O)C(C#N)c1ccccc1)c1ccccc1` (configuration not stated), for which the growth in the test on NCI-H23 lung was 55.5%; in the test on NCI-H226 lung, 70.5%; with NCI-H322M lung, 68.4%; with HOP-62 NSCLC, 30.8%; in the test with NCI-H460 lung it was 24.3%; in the test with HOP-92 NSCLC, 40.4%. Also, the growth in the test with NCI-H522 lung is 67.9%; in the test on A549/ATCC NSCLC, 20.1%; in the test on 786-0 renal, 85.9%; in the test on COLO 205 colon it was 105%; in the test on DU-145 prostate it was 39.4%; in the test with MALME-3M melanoma, 87.8%. Besides, the growth with MDA-MB-231 breast was 63.7%; with RXF 393 renal, 55.9%; in the test with SF-268 CNS it was 44.1%; with SF-295 CNS, 101%; with SF-539 CNS, 33.3%; with UACC-257 melanoma, 46.2%. Besides, in the test with M14 melanoma, the growth was 46.4%.
With `CC1(C)NCCC[C@]2(C)[C@H]3CC(=O)[C@H]4[C@@H]5C[C@](C)(CO)CC[C@]5(C)CC[C@@]4(C)[C@]3(C)CC[C@@H]12`, the growth in the test on NCI-H23 lung was 104%; in the test on NCI-H226 lung it was 97.9%; in the test with NCI-H322M lung, 98.2%; in the test with HOP-62 NSCLC it was 92.4%; in the test on NCI-H460 lung, 99.6%; with HOP-92 NSCLC, 84%. Besides, the growth is 101% in the test on NCI-H522 lung; 92% in the test on A549/ATCC NSCLC; 94% with 786-0 renal; 94.2% in the test on COLO 205 colon; 96.4% with DU-145 prostate; 102% in the test with MALME-3M melanoma. For the same compound, the growth in the test with MDA-MB-231 breast is 118%; with RXF 393 renal, 91.4%; in the test with SF-268 CNS, 85.3%; in the test with SF-295 CNS, 106%; in the test with SF-539 CNS it was 91.2%; in the test on UACC-257 melanoma it was 114%. In addition, the growth with M14 melanoma is 92.6%.
For the compound `O=C1c2cccc3c(-c4ccc5c(c4)ncn5C4CCCCC4)ccc(c23)C(=O)N1CCO`, the growth was 78.6% in the test on NCI-H23 lung; 77% in the test with NCI-H226 lung; 91.8% with NCI-H322M lung; 81.9% with HOP-62 NSCLC; 94.1% with NCI-H460 lung; 51.1% in the test with HOP-92 NSCLC. In addition, the growth in the test on NCI-H522 lung is 73.7%; with A549/ATCC NSCLC, 95.6%; with 786-0 renal it was 95.4%; with COLO 205 colon, 108%; in the test with DU-145 prostate it was 100%; with MALME-3M melanoma, 105%. Also, the growth was 71.1% in the test on MDA-MB-231 breast; 106% in the test on RXF 393 renal; 93.9% in the test on SF-268 CNS; 81.9% in the test with SF-295 CNS; 99% in the test on SF-539 CNS; 94.5% with UACC-257 melanoma. The growth with M14 melanoma was 106%.
Regarding `O=C1c2ccccc2C(=O)c2c([N+](=O)[O-])ccc(Cl)c21`, the growth is 89.3% in the test on NCI-H23 lung; 102% in the test with NCI-H226 lung; 99.7% in the test on NCI-H322M lung; 111% with HOP-62 NSCLC; 101% in the test with NCI-H460 lung; 76.5% in the test on HOP-92 NSCLC. Further, the growth was 59.2% in the test on NCI-H522 lung; 93.7% in the test on A549/ATCC NSCLC; 96.6% in the test with 786-0 renal; 116% with COLO 205 colon; 101% with DU-145 prostate; 116% with MALME-3M melanoma. Besides, the growth was 103% with MDA-MB-231 breast; 94.3% with RXF 393 renal; 87.4% with SF-268 CNS; 116% in the test with SF-295 CNS; 99.1% in the test with SF-539 CNS; 96.2% in the test with UACC-257 melanoma. Further, in the test with M14 melanoma, the growth is 108%.
